Results published in PubChem BioAssay AID624491 (Broad Institute, 2012).
The whole screen tested about 1,800 compounds, of which about 1,400 (78%) were called active. Roughly 2% stayed inconclusive and do not appear here.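 How the source made its calls: active means fitted curve crossing a set activation limit at or below the highest valid dose tested; inconclusive means flat fit at 30 to 70% activation, or poor fit; inactive means the rest, including signal decreases.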 So high a share suggests a set chosen from earlier hits. The list is a sample of the results. Potency and affinity values are given separately.

Experiment: blockers of NLG process in reporter cells – D54 ERlucT cells, luminescence, cherry-picks, dose response (AID 624491);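 further: signal gain reflects blocked N-linked glycosylation of a luciferase reporter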
Conditions: D54 ERlucT glycosylation luciferase reporter, 24 h, 100% = twice neutral-control luminescence; series mostly up to 19.5 µM

Activation (NLG inhibition), inactive:
O=C(COc1ccc(Oc2ccccc2)cc1)NCc1cn2ccccc2n1
NC(=O)[C@H]1CC2(CC(c3cccc(NC(=O)COc4ccc(Cl)cc4)c3)=NO2)CN1C(=O)C(c1ccccc1)c1ccccc1 (some centres undefined)
O=C(c1ccc(Cl)cc1)C(CN1CCCCC1)c1ccccc1 (centres undefined)
Cc1cc(=O)oc2cc(OCC3CC(c4ccccc4)=NO3)ccc12 (centres undefined)
COc1cc(/C=C/C(=O)c2ccc3c(c2)OCCO3)cc(OC)c1OC
CCOc1cc(/C=C/C(=O)c2ccc(C)cc2)ccc1OCC(=O)N(C)C
O=C(/C=C/c1ccncc1)c1ccc2c(c1)OCCO2
CC(=O)Nc1ccc(/C=C/C(=O)c2ccc3c(c2)OCCO3)cc1
O=C(C=Cc1ccc2c(c1)OCO2)C=Cc1ccc2c(c1)OCO2
C=CCOc1ccc(C2C(C#N)=C(N)N(Nc3ccccc3)C3=C2C(=O)CCC3)cc1OC (centres undefined)
Cc1cc(OC(C)C)nc(NCc2ccccc2)n1
COc1ccc(Cn2c(=O)cc(N)n(-c3ccccc3C)c2=O)cc1
Cn1c(N)c(C(=O)COC(=O)c2cc(S(=O)(=O)N3CCOCC3)ccc2F)c(=O)n(C)c1=O
CCCCCCCCCCCCCCCC[n+]1ccc(/C=N/O)cc1
Cc1ccc(OCCOC(=O)c2c(-c3ccccc3)noc2C)cc1
Cc1cc(C)c(C)c(OC(=O)c2sc(Cl)nc2C)c1
COc1ccc(C(=O)c2sc(Nc3ccccc3)nc2N)cc1
CN(C)c1ccc(/C=N/NC(=O)c2ccccc2Cl)cc1
Cc1ccc(Cc2c(C)nc3nc(SCC(=O)NCc4ccco4)nn3c2C)cc1
CCOc1ccc(Nc2nc(Cc3nnc(SCC(=O)NCc4ccco4)n3CC)cs2)cc1
Cc1cc2cc(CNC(=O)Cc3cccs3)ccc2n1C
S=c1[nH]nc(-c2cc(-c3ccccc3)n[nH]2)n1/N=C/C(Br)=C/c1ccccc1
COC(=O)CC1COc2ccccc2N1S(=O)(=O)c1ccc(OC)cc1 (centres undefined)
COc1ccc(F)cc1C1=CC(=O)C[C@H](c2ccc3c(c2)OCO3)C1
CN1CC(=O)N2C(c3ccc(Cl)cc3)c3[nH]c4ccccc4c3C[C@H]2C1=O (some centres undefined)
CCc1ccc(/C=N/NC(=O)c2cc(-c3ccncc3)nc3ccccc23)s1
COc1cc(N=Nc2cccc(S(N)(=O)=O)c2)c2ccccc2c1N
Oc1ccc(NCc2cccs2)cc1
OCC1OC(n2cnc3c(=S)nc[nH]c32)CC1O (centres undefined)
O=C(Nc1c(Cl)ccc2nsnc12)c1ccc([N+](=O)[O-])o1
Cc1ccc2nsnc2c1NC(=O)c1ccc([N+](=O)[O-])o1
Oc1ccc(N=Nc2ccccc2)o1
CCCCCc1ccc(OCCC[n+]2ccccc2)c(CCCCC)c1
Cc1noc(C)c1COc1ccccc1C(=O)N1CCN(c2cccc(C(F)(F)F)c2)CC1
COc1ccc(CCCNC(=O)C2(C)Cc3c(-c4ccc5c(c4)OCO5)ccnc3O2)cc1 (centres undefined)
CC1(C(=O)Nc2ccc(Cl)cc2)Cc2c(-c3ccc4c(c3)OCO4)ccnc2O1 (centres undefined)
CC1(C(=O)NCc2ccccc2)Cc2c(-c3ccccc3)ccnc2O1 (centres undefined)
CC(=O)Nc1cccc(-c2ccnc3c2CC(C)(C(=O)NCc2ccc(N(C)C)cc2)O3)c1 (centres undefined)
CC1(C(=O)NCc2ccccc2)Cc2c(-c3ccc4c(c3)OCO4)ccnc2O1 (centres undefined)
O=C(CCl)Nc1cc(-c2ccccc2)nn1-c1ccccc1
CCOC(=O)c1c(C)oc2c(F)c(F)c(F)c(F)c2c1=O
COc1ccc(S(=O)(=O)Nc2ccc3c(c2)n(C)c(=O)n3C)cc1OC
CC(=O)Nc1sc(C)c(C)c1C(=O)OCC(=O)Nc1cccc(C)c1
CCOC(=O)c1c(NC(C)=O)sc2c1CCC(C=O)=C2Sc1ccccc1
COC(=O)c1cc(=O)n(Cc2ccco2)c(=Nc2ccc(F)cc2)s1
Cc1cnc(NC(=O)C2CC(=O)N(c3cccc(Cl)c3)C2)s1 (centres undefined)
COc1ccc(-c2nc(NC(=O)C3CC(=O)N(c4ccc5c(c4)OCCO5)C3)sc2C)cc1 (centres undefined)
CCOC(=O)C1CCN(S(=O)(=O)Cc2ccccc2)CC1
CCOC(=O)C1CCN(Cc2cc(Cl)c3ccccc3c2O)CC1
CCOC(=O)/C=C(\C)Sc1cc(=O)oc2ccccc12
Cc1ccc(OCC(=O)Nc2ccc(NC(=O)c3cccs3)cc2)c(C)c1
Cc1ccc(C(=O)Nc2ccc(C(=O)/C=C/c3cccs3)cc2)cc1
COc1ccc(Nc2nc(N)c(C(=O)c3ccc(F)cc3)s2)cc1
Cc1nn(CC(C)C)c(Cl)c1C(=O)N(c1ccc(Cl)cc1F)S(C)(=O)=O
C[C@]1(O)CC(=O)C=C[C@H]1Nc1ccccc1
COc1cccc(-c2cc(C(=O)Nc3cc(OC)c(OC)c(OC)c3)no2)c1
COc1cc(NC(=O)N2CCc3nc(NCc4cccc(Oc5ccccc5)c4)ncc3C2)cc(OC)c1OC
COc1cc2cc(-c3ccc(O)cc3O)nc(C)c2cc1OC
COc1ccc(C(=O)n2c(-c3ccco3)nc3ccccc32)cc1
CCOC(=O)C(=Cc1ccc(-c2ccsc2C(=O)OC)o1)C(=O)OCC
CCCN(CCC)S(=O)(=O)c1ccc(C(=O)Nc2nc3c(s2)CCc2ccccc2-3)cc1
O=C(NC1CCCCC1)c1cccc2c1C(=O)c1ccc(-c3ccc(OC(F)(F)F)cc3)cc1S2(=O)=O
CCN(CC)c1cc(C)c2cc(NC(=O)c3ccccc3OC)ccc2n1
CCOC(=O)c1cc2sccc2n1CC(=O)N1c2ccccc2CC1C (centres undefined)
CCOC(=O)c1cc2c(ccn2C)n1CC(=O)N1CCN(c2ccccc2)CC1
COc1ccc(-n2c(=S)[nH]c3cc(C(=O)NC4CCCCC4)ccc3c2=O)c(OC)c1
COC(=O)c1ccc2c(=O)n(Cc3ccc(C(=O)NC(C)C)cc3)c(=S)[nH]c2c1
CCN1/C(=C/c2ccc3ccccc3[n+]2CC)C=Cc2ccccc21
COc1cc(CCC(=O)Nc2nnc(C)s2)cc(OC)c1OC
Cc1noc2ncnc(Sc3ccc(Cl)cc3)c12
Cc1ccc(C)c(N2CCN(c3cnn(-c4nc5ccccc5s4)c(=O)c3Cl)CC2)c1
COc1ccc(C2NC(=S)NC3=C2CCCC3=C2SCCS2)cc1 (centres undefined)
O=C(Cc1csc(Nc2nc(=S)[nH]c3ccccc23)n1)NCc1cccc(Cl)c1
CNC(=O)c1cccc2nc3ccccc3nc12
CC(C)Oc1ccccc1C1CC(=O)Nc2cc3c(cc21)OCO3 (centres undefined)
CCOc1ccccc1C1CC(=O)Nc2cc3c(cc21)OCCO3 (centres undefined)
COc1cc(C2CC(=O)N(c3ccc(C)cc3)C(=O)C2)cc(OC)c1OC
COc1cc(/C=C(/C(=O)c2cccs2)c2nc3ccccc3[nH]2)cc(OC)c1O
O=C(N/N=C/c1ccc2c(c1)OCO2)C1COc2ccccc2O1 (centres undefined)
N#Cc1c(NC(=O)/C=C/c2ccco2)sc2c1CCCC2
COC(=O)C1=C(C(=O)OC)[C@@H]2N(Cc3ccccc3)c3ccccc3[C@@]23C[C@@H](C(=O)OC)N(C(=O)c2cc(C)oc2C)C3=N1
CC(C)C1N=C(c2ccc3c(c2)OCO3)CC(c2ccccc2O)N1 (centres undefined)
CC(=O)c1ccc(OCC(O)CN2CCN(CCN3C(=O)c4cccc5cccc(c45)C3=O)CC2)cc1 (centres undefined)
Cc1ccc(-c2cc(C(F)F)n3ncc(C(=O)N4CCc5ccccc54)c3n2)cc1
COc1ccc(-c2cc(C(F)F)n3ncc(C(=O)n4ccnc4C)c3n2)cc1
CC(=O)N(C(C)=O)n1c(C)nc2sc3c(c2c1=O)CCCC3
O=C1/C(=C/c2ccccc2)CCc2ccc(Cl)nc21
COc1cccc(-n2c(SCC(=O)NC3CCCCC3)nc3n[nH]c(C)c3c2=N)c1
NC(=O)c1ccc2c(=O)n3c(-c4cc(Cl)c(N)c(Cl)c4)csc3nc2c1
Cc1ccnc(NC(=O)Nc2ccc3c(c2)N(C)C(=O)CS3)c1
COC(=O)c1ccc(Oc2cc(C)nc(-n3nc(C)cc3C)n2)cc1
Cc1ccc2cc3c(N)c4c(C)ccc(C)c4nc3nc2c1
Cc1ccc(N2C(=O)c3cccc4c([N+](=O)[O-])ccc(c34)C2=O)c2cccnc12
Cc1cc(N2CCN(c3ccc([N+](=O)[O-])c4cccnc34)CC2)c2ccccc2n1
Cc1ccc2c(c1)NC(=O)[C@@]1(C)[C@@H](c3ccccc3)[C@H]3COc4ccccc4[C@@H]3N1C2=O
CCN(CC)c1ccc(/C=C/c2cccc[n+]2C)c(OC)c1
O=C(N/N=C/c1ccccn1)c1sc2ccccc2c1Cl
COc1ccc(C=C(c2nc3ccccc3s2)c2nc3ccccc3s2)cc1O
CC(=O)Nc1cccc(-c2ccnc3c2CC(C(=O)NCc2ccco2)O3)c1 (centres undefined)
Nc1nc(-c2ccccn2)nc(N)c1Cc1ccc(Cl)cc1Cl
CC(=O)Nc1cccc(-c2ccnc3c2CC(C(=O)NCc2ccc(F)c(F)c2)O3)c1 (centres undefined)
COc1ccc(CNC(=O)C2Cc3c(-c4ccc5c(c4)OCO5)ccnc3O2)cc1OC (centres undefined)
CN(C)Cc1c(O)ccc2c1O/C(=C\C=C\c1ccccc1)C2=O
COc1ccc(OC)c(NS(=O)(=O)c2ccc(N3CCCC3=O)cc2)c1
